# Data published in PubChem BioAssay (NCATS).
# Records with an inconclusive call do not appear. Entries that show only a call come without a potency. Activity calls are given as the source filed them. Calls follow the shape of the dose curve; as a rule, active = well fitted inhibition curve with a large enough effect; inconclusive = small, poorly fitted or top-dose-only effect; inactive = flat fitted curve, though single readings scatter.
# System: CRL-7250
# Assay: qHTS assay to identify novel small-molecules to repurpose for Merkel cell carcinoma treatment (AID 1296009); also: nearly all actives have a fitted effect of over 60% in size
# Settings: MCC and control cell lines, CellTiter-Glo viability, 72 h; series mostly up to 92 µM
# Procedure, shortened: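 Cells were incubated with compound for 72 hr at 37 degree celsius before CellTiter-Glo addition. Luminescence was normalized with no-cell wells as full cytotoxicity and DMSO as baseline.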
row,SMILES,Potency
1,COc1cc(CCCO)ccc1O[C@@H]1O[C@H](CO)[C@@H](O)[C@H](O)[C@H]1O,inactive
2,O=C(O)c1cc(-c2c(-c3ccccc3)nn3ccccc23)n[nH]c1=O,inactive
3,C=C1C(=O)OC2C1C(O)CC1(C)C(O)CCC(C=O)C21 (centres undefined),inactive
4,COC(=O)C1=COC(O[C@@H]2O[C@H](COC(=O)/C=C/c3ccc(O)cc3)[C@@H](O)[C@H](O)[C@H]2O)C2C(CO)=CCC12 (some centres undefined),inactive
5,CSCC1OC(n2cnc3c(N)ncnc32)C(O)C1O (centres undefined),inactive
6,C=CC1(C)CC(OC(=O)C(=C)C(O)COC(C)=O)C(C(=C)C(=O)OC)C(O)C1C(=C)CO (centres undefined),inactive
7,CC(NC(=O)[C@H](Cc1ccccc1)NC(=O)OCc1ccccc1)C(=O)CF (some centres undefined),inactive
8,C[C@H]1/C=C/C=C/C=C/C=C/C=C/[C@@H](O)[C@H](C(=O)O)[C@H](O)C[C@H](O)CCC[C@H](O)C[C@H](O)C[C@H](O)[C@@H](C)C(=O)O[C@@H]1C,inactive
9,CCOc1nc2c(N)ncnc2n1CC,inactive
10,COc1cc2c(cc1OC)CN(C(=O)[C@@H](NCc1ccncc1)C(C)(C)C)CC2,inactive
11,O=C1CC(c2ccc([N+](=O)[O-])cc2)=NN1c1ccccc1,inactive
12,N#CC1C(=O)N=C(c2cc(Cl)ccc2O)C=C1c1cc(OCc2ccccc2)cc(OCc2ccccc2)c1 (centres undefined),inactive
13,COc1cc2c(cc1OC)CC(=O)N(CCCNC[C@H]1Cc3cc(OC)c(OC)cc31)CC2,inactive
14,CC1=CC(=O)[C@]2(O[C@@H]3O[C@@H](C)[C@H](O)[C@@H](O)[C@H]3O)C=CO[C@@H](O[C@@H]3O[C@H](CO)[C@@H](O)[C@H](O)[C@H]3O)[C@H]12,inactive
